Measurements reported in PubChem BioAssay (NCI).
This is part of a sample that, as a whole, favours compounds with a hit. Of some 83,000 tested, about 20% had one in any assay.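 Cell lines were cultured in 96-well plates, exposed to a single compound concentration, and assessed for percent growth 48 hours later.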 Values without a mark were called inactive. Active and inactive are the calls of the source. How the source made its calls: active means growth percent below 10; inactive means the rest.

Each compound was assayed on MDA-MB-468 breast (assay: NCI-60 one-dose screen, 48 h (100 = growth as untreated, 0 = no growth, -100 = all killed)). Settings: 10 µM unless noted.

SMILES | growth
COc1ccc2c(c1)C=CC(C#N)N2C(=O)c1ccccc1 (centres undefined) | 13.1%
O=S(=O)(c1ccccc1)N1CCCc2ccccc21 | 104%
Cc1cc(C)c(NC(=O)c2sc3nc4c(cc3c2N)CCCC4)c(C)c1 | 47.9%
CC1=CC(=NC(=O)CBr)C=C/C1=N\S(=O)(=O)c1ccccc1 | 66%
Cc1cc(Nc2cccc(F)c2)nc(NCc2ccccc2)n1 | 16.2%
O=c1oc2ccc(Cl)cc2c(=O)n1-c1cc(C(F)(F)F)cc(C(F)(F)F)c1 | -8.67% (active)
C=C(C)[C@@H]1CC[C@@]2(C(=O)O)CC[C@]3(C)C(CCC4[C@@]5(C)CCC(OS(=O)(=O)c6ccccc6)C(C)(C)C5CC[C@]43C)C12 (some centres undefined) | 53.9%
Cc1cc(CSc2ccccc2C(=O)N2CC=C(c3ccccc3)CC2)on1 | 94.2%
CCCCC(CC)CN=C(N)NC(N)=NCCCCCCN=C(N)NC(N)=NCC(CC)CCCC (centres undefined) | -85.7% (active)
O=P(O)(O)C(O)(Cc1cccnc1)P(=O)(O)O | 80.6%
Cc1ccc(OCCn2c(C)nn(-c3ccc(Cl)cc3)c2=O)cc1 | 124%
N#CC1C(c2ccc(Cl)cc2)=Nc2c(c(-c3ccccc3)nn2-c2ccccc2)C12C(=O)Nc1ccc(Cl)cc12 (centres undefined) | 26.3%
NC(=O)c1cccc(-c2ccc(S(=O)(=O)Nc3ccc4c(c3)N(C(=O)C3CC3)CCC4)cc2)c1 | -4.85% (active)
C=C1C(=O)O[C@H]2[C@H]1CC/C(COC(=O)NCCc1c[nH]c3ccc(OC)cc13)=C\CC[C@@]1(C)O[C@@H]21 | -44.9% (active)
